Measured values reported in the OligoGym collection.

What was measured:
Assay in all cases: pooled miR-30 sensor sort-seq; sequence = guide strand
Settings in all cases: shRNA
[1] = biological target: LPAR3
[2] = biological target: LRCH2
[3] = biological target: LRDD
[4] = biological target: LRRC15
[5] = biological target: LRRC14
[6] = biological target: LTA4H
[7] = biological target: MAN1C1
[8] = biological target: MCM6
[9] = biological target: MEPCE
[10] = biological target: MIP
[11] = biological target: MIOX
[12] = biological target: MIER1
[13] = biological target: MIS12
[14] = biological target: MMADHC
Note: reference of the scale not given here.

Q: Which sensor-assay potency score (higher = more potent) [1] does the source give for TTCCTGTCCAGTCATCGACAGT here?
A: -1.5

Q: With TAAATTAGCCAACAGGTAGTAG as the sequence, how does the sensor-assay potency score (higher = more potent) [1] read?
A: -0.542

Q: Which sensor-assay potency score (higher = more potent) [1] does the source give for TTGGCTAATACTATCCTCTATG here?
A: -0.824

Q: TTCATTGCCACTTGAACTCTTC was tested. Which sensor-assay potency score (higher = more potent) [2] did it give?
A: 0.503

Q: How did the sensor-assay potency score (higher = more potent) [1] turn out when TTGACGTACACGTAGATCCGCA was run?
A: 0.439

Q: How did the sensor-assay potency score (higher = more potent) [3] turn out when AATCCTCTGAAGCATCTCCTGC was run?
A: -1.15

Q: For TTAAACATATCTGTGCTGGTGG, which sensor-assay potency score (higher = more potent) [2] is on record?
A: 0.402

Q: How did the sensor-assay potency score (higher = more potent) [1] turn out when TTCTGTTTTTGATCACTGCCGC was run?
A: -0.331

Q: How did the sensor-assay potency score (higher = more potent) [4] turn out when TTCTTCTCAATCCTCAGGGCGA was run?
A: -1.09

Q: With TAGCGGAAGTTGTCCTCGCCAT as the sequence, how does the sensor-assay potency score (higher = more potent) [5] read?
A: -0.494

Q: How did the sensor-assay potency score (higher = more potent) [1] turn out when TTGTAGGAGTAGATGATGGGGT was run?
A: -0.155

Q: How did the sensor-assay potency score (higher = more potent) [5] turn out when TCACGCAGACAGGTGAAGCGGC was run?
A: -0.746

Q: TACGGCAGCAGTACAGTCCCAC was tested. Which sensor-assay potency score (higher = more potent) [5] did it give?
A: -0.572

Q: TGTAACTTTGTCTTTCTCCAAG was tested. Which sensor-assay potency score (higher = more potent) [6] did it give?
A: -0.956

Q: For TTGATTGAGAACATCAACCTTA, which sensor-assay potency score (higher = more potent) [6] is on record?
A: 0.904

Q: With AATTGTGACAAAACTAAACTGT as the sequence, how does the sensor-assay potency score (higher = more potent) [7] read?
A: 0.356

Q: TTGATTTATGTCTTCATTGTAG was tested. Which sensor-assay potency score (higher = more potent) [8] did it give?
A: -0.457

Q: For TTGTTGGGGAAGACTGATGTGT, which sensor-assay potency score (higher = more potent) [9] is on record?
A: -0.599

Q: Which sensor-assay potency score (higher = more potent) [10] does the source give for TTCAGTTCAACAGGTTCCCCTG here?
A: -0.987

Q: How did the sensor-assay potency score (higher = more potent) [11] turn out when TTGTTAAACTTCATCACCTGGT was run?
A: -0.0605

Q: Which sensor-assay potency score (higher = more potent) [11] does the source give for TCCATGACTGTCATTTTCTTGT here?
A: -1.1

Q: For TGAGTGCTAGGTTTCCTCGGAC, which sensor-assay potency score (higher = more potent) [10] is on record?
A: -0.712

Q: Which sensor-assay potency score (higher = more potent) [10] does the source give for TAGGTTTCCTCGGACAGCAGGT here?
A: -0.243

Q: Which sensor-assay potency score (higher = more potent) [12] does the source give for TAGTCGAACAGTACTACCATAA here?
A: -1.32

Q: Which sensor-assay potency score (higher = more potent) [12] does the source give for ATCATCAAAATCATGAACCAGC here?
A: -0.377

Q: Which sensor-assay potency score (higher = more potent) [10] does the source give for TAACGCTATACAGCACAGCGGC here?
A: -1.18

Q: With TGTGCTGTATCGAGGATCCTGG as the sequence, how does the sensor-assay potency score (higher = more potent) [11] read?
A: -0.757

Q: With TTAGTACATAATTCAGTCTTGT as the sequence, how does the sensor-assay potency score (higher = more potent) [13] read?
A: -0.329

Q: With TCTCTCAGAAATACTCTTGAGC as the sequence, how does the sensor-assay potency score (higher = more potent) [10] read?
A: -0.614

Q: Which sensor-assay potency score (higher = more potent) [12] does the source give for TTCGTCTAGAAGACGATCCATG here?
A: -1.5

Q: For TGAGGACAGACAGTCTCTCAGA, which sensor-assay potency score (higher = more potent) [10] is on record?
A: -1.25

Q: How did the sensor-assay potency score (higher = more potent) [10] turn out when TTCCTCGGACAGCAGGTGGGGT was run?
A: -1.18

Q: Which sensor-assay potency score (higher = more potent) [11] does the source give for TTGGGGAAATCTACGTCCGGGT here?
A: -0.845

Q: With TTCAGTCTTGTACTTCTCCTGT as the sequence, how does the sensor-assay potency score (higher = more potent) [13] read?
A: 0.0481

Q: For TAATTCTGCAAGAAGGGCCTGC, which sensor-assay potency score (higher = more potent) [13] is on record?
A: 0.0971

Q: For TGCATGAGCTTGTAGGTGGTGA, which sensor-assay potency score (higher = more potent) [11] is on record?
A: -0.613

Q: How did the sensor-assay potency score (higher = more potent) [10] turn out when TTGTCCATTGGAGACATCGGGT was run?
A: -0.903

Q: Which sensor-assay potency score (higher = more potent) [12] does the source give for TATAATCTTCATCTTCTTCAGA here?
A: -0.137

Q: TTGAGTGCTAGGTTTCCTCGGA was tested. Which sensor-assay potency score (higher = more potent) [10] did it give?
A: -0.0163

Q: With TTCTTCTTTCCAAATCGTGTTT as the sequence, how does the sensor-assay potency score (higher = more potent) [12] read?
A: -0.957

Q: TTATCTTCTGGTAAGTACTCAG was tested. Which sensor-assay potency score (higher = more potent) [12] did it give?
A: -0.171

Q: Which sensor-assay potency score (higher = more potent) [11] does the source give for TCTGGGTCCACATCAGGTCGGT here?
A: -0.363

Q: For TTGGTGTAGAGGTCGAACTTGT, which sensor-assay potency score (higher = more potent) [11] is on record?
A: -0.568

Q: How did the sensor-assay potency score (higher = more potent) [10] turn out when TCGTATGTGGCAAAGATGCAGA was run?
A: -0.993

Q: Which sensor-assay potency score (higher = more potent) [12] does the source give for TTGTGATGGATCATCATTGGAA here?
A: -0.466

Q: AATTTCTACACTCTTCCTCTGT was tested. Which sensor-assay potency score (higher = more potent) [12] did it give?
A: 0.0886

Q: With TTAATCTTCTCAATGCTTCTTC as the sequence, how does the sensor-assay potency score (higher = more potent) [12] read?
A: 0.934

Q: TGTCCATTGGAGACATCGGGTT was tested. Which sensor-assay potency score (higher = more potent) [10] did it give?
A: -1.24

Q: For TTCTTGTAGGAGAAGCCCCCAA, which sensor-assay potency score (higher = more potent) [11] is on record?
A: -0.777

Q: With TTAATATTTCACCTGGTCCATT as the sequence, how does the sensor-assay potency score (higher = more potent) [12] read?
A: -1.02

Q: For TCGAACTTGTTGAACTCCCGCA, which sensor-assay potency score (higher = more potent) [11] is on record?
A: -0.101

Q: TACATCCCGAGCTCTGTGCTGT was tested. Which sensor-assay potency score (higher = more potent) [11] did it give?
A: -0.811

Q: With TTGTAGGTGGTGAAGACACGGT as the sequence, how does the sensor-assay potency score (higher = more potent) [11] read?
A: -0.626

Q: For TATAATCACTTTATCTTCTGGT, which sensor-assay potency score (higher = more potent) [12] is on record?
A: 0.758

Q: Which sensor-assay potency score (higher = more potent) [13] does the source give for TCTCCTTACATTTATCTTCAGG here?
A: -1.19

Q: How did the sensor-assay potency score (higher = more potent) [12] turn out when TACTGTTTGATGCAGTTGGGGG was run?
A: -0.856

Q: TTTTCTTGTAGGAGAAGCCCCC was tested. Which sensor-assay potency score (higher = more potent) [11] did it give?
A: -0.0971

Q: TCAGAAATACTCTTGAGCCGGG was tested. Which sensor-assay potency score (higher = more potent) [10] did it give?
A: 0.442

Q: With TGAGGTGACAATCAAAACCTAT as the sequence, how does the sensor-assay potency score (higher = more potent) [14] read?
A: -0.635

Q: For TTTCACTTGATAAAGGTTCTGC, which sensor-assay potency score (higher = more potent) [14] is on record?
A: 0.549
